Hit rate of the full screen: of about 100,000 compounds, about 770 (0.77%) were called active. The sample as a whole holds a higher share of actives than the screen did. Unmarked numbers belong to inactive results. Rule as the data show it: active = inhibition above about 50%; inactive = the rest.
Each molecule was assayed against Gag-Pol polyprotein (Human immunodeficiency virus type 1 group M subtype B (isolate HXB2)) (UniProt P04585) (assay: RNase H inhibition, HIV 1 Gag Pol polyprotein, FRET biochemical assay, screening (AID 372)). Conditions: HIV-1 RT RNase H, FRET RNA/DNA substrate fluorescence; at 10 µM; stronger effect = higher value.

Structure (SMILES)	inhibition
COc1ccc2oc(=O)c(-c3nnc(Nc4cccc(C)c4)s3)cc2c1	50% (active)
O=C(Nc1ccc2c(c1)C(=O)c1ccccc1C2=O)c1cccc(Cl)c1	60% (active)
O=C1NC(=Nc2cccc(O)c2)S/C1=C/C(Cl)=C/c1ccc([N+](=O)[O-])cc1	51% (active)
COc1cc(Br)c(CNc2cccc(C)c2)cc1OC	22%
N#CC1=C(N)OC2=C(C(=O)CC(c3ccccc3)C2)C1c1coc2ccccc2c1=O (stereo not given)	4%
CCOCCOC(=O)C1=C(C)N(CC)C(=O)NC1c1ccc([N+](=O)[O-])cc1 (stereo not given)	0%
CCOc1ccc(-n2nc3ccc(NC(=O)c4ccc(C)c([N+](=O)[O-])c4)cc3n2)cc1	17%
COc1ccc(C2=C/C(=C/c3ccccc3OC)C(=O)O2)c(OC)c1	2%
O=C1NC(=S)N(c2ccccc2)C(=O)/C1=C/c1cccn1-c1ccc(Cl)cc1	52% (active)
Nc1cccc(-c2cc(C(=O)O)c3ccccc3n2)c1	0%
S=C(NCc1ccccc1)N/N=C/c1cccc(OCc2ccccc2)c1	12%
Cc1cc([N+](=O)[O-])ccc1-n1c(C)cc(/C=C2/C(=O)NC(=O)N(Cc3ccco3)C2=O)c1C	50% (active)
CNC(=O)C(=O)NCCN1CCN(S(=O)(=O)c2ccc([N+](=O)[O-])cc2)CC1	0%
O=C(N/N=C/c1ccc(/C=N/NC(=O)c2cccc(I)c2)cc1)c1cccc(I)c1	53% (active)
Cc1ccc2nc(-c3ccc(NC(=O)/C=C\c4ccccc4)cc3)oc2c1	40%
O=c1[nH]c(=S)n(-c2ccccc2)c(O)c1/C=C1/C=CC=N1	11%
COc1ccc(C=Nc2ccc(Cl)c(Cl)c2)c2ccccc12	32%
Cc1cccc(N2CCN(C(=O)c3c(-c4ccccc4Cl)noc3C)CC2)c1C	9%
CCOc1cc(C(=S)N2CCC(C)CC2)ccc1O	50% (active)
COC(=O)C1=C(C(=O)OC)SC(=C2C(=S)C(C)(C)N(C(=O)/C=C/c3ccc(OC)c(OC)c3)c3ccc(C)cc32)S1	40%
COc1cc(/C=C2\SC(=S)NC2=O)cc(Cl)c1OCCOc1ccccc1Cl	26%
Cc1cc(/C=N/O)c(C)n1-c1ccc(N(C)C)cc1	11%
O=C1C(Cl)=CC(=NS(=O)(=O)c2ccccc2)C=C1Br	26%
CC(=O)Nc1ccc(C(=O)Nc2ccc(-c3nc4ccccc4[nH]3)cc2)cc1	3%
O=C(Cn1cc(/C=C2/C(=O)NC(=S)N(c3ccccc3F)C2=O)c2ccccc21)Nc1ccccc1	47%

Structure (SMILES)	inhibition
COc1ccc(OCC(=O)N=Nc2c(O)n(C)c3c(C)cccc23)c(Br)c1	4%
O=C1C=CC(=O)C(c2cccc(C(F)(F)F)c2)=C1	71% (active)
Oc1ccc(/C=N/Nc2nncc(-c3ccccc3)n2)c(O)c1	23%
Cc1cc(Cl)ccc1NC(=O)CN(c1cccc(Br)c1)S(C)(=O)=O	12%
Cc1cccc(-c2nc(-c3cccnc3)no2)c1	27%
O=c1c2cc([N+](=O)[O-])ccc2[nH]c2c1[nH]c1ccccc12	33%
S=C(Nc1ccccc1)N1CCN(C(c2ccccc2)c2ccccc2)CC1	56% (active)
Cc1cc2nn(-c3ccc(Cl)cc3)nc2cc1NC(=O)c1ccc(Cl)cc1Cl	58% (active)
O=C(CSc1nc2ccc(N3C(=O)c4ccccc4C3=O)cc2s1)c1ccccc1	8%
CCOC(=O)C1=C(C)N=c2s/c(=C\c3ccc(-c4cc(Cl)ccc4C)o3)c(=O)n2C1c1ccc(OC)cc1 (stereo not given)	15%
COc1ccc(OC)c(NC(=O)c2cnccn2)c1	6%
CCOc1cc(/C=C(/C#N)C(=O)Nc2cc(Cl)ccc2Cl)ccc1O	51% (active)
O=C(Nc1ccc(N2CCCCC2)cc1)c1ccc(-c2ccccc2)cc1	28%
COc1ccc(S(=O)(=O)N2CCN(CCN3C(=O)c4cccc5cccc(c45)C3=O)CC2)cc1	15%
CCOC(=O)c1cc(-c2ccccc2)sc1NC(=O)c1ccc([N+](=O)[O-])cc1	22%
COc1ccc(OCC(=O)Nc2cccc(-c3nc4ccccc4s3)c2)cc1	7%
CCN1C(=O)/C(=C/c2ccc(C)o2)C(=O)NC1=S	21%
CCOC(=O)CNC(=O)c1cccc([N+](=O)[O-])c1	15%
CCOc1ccc(OCCCCOc2ccccc2C)cc1	18%
O=C(Nc1cccc2ccccc12)/C(=C/c1ccccc1)c1ccccc1	28%
O=C1CC(c2ccccc2)CC(O)=C1C=NCc1ccc(F)cc1 (stereo not given)	8%
O=C(Nc1nnc(-c2cccc([N+](=O)[O-])c2)s1)Nc1ccc(Cl)cc1Cl	43%
Cc1cccc(C)c1NC(=S)NC(=O)c1ccc(Br)cc1	2%
CCOC(=O)C1CCN(C(=O)c2cc(C(=O)OC)cc([N+](=O)[O-])c2)CC1	54% (active)
Cc1cccc2c(Nc3ccccc3)c3ccccc3nc12	17%

Structure (SMILES)	inhibition
Cc1ccc(N=C2NC(=O)/C(=C\c3ccc(C)o3)S2)cc1	52% (active)
COc1cc(C(=S)N2CCCCC2)ccc1O	0%
O=C1c2ccccc2C(=O)N1c1ccc(-c2nc3ccccc3[nH]2)cc1	0%
COC(=O)CN1C(=O)c2cccc3cccc(c23)C1=O	7%
Cc1ccc(CSCCNC(=O)CN(c2cccc(C)c2)S(C)(=O)=O)cc1	18%
N#C/C(=C\c1cccc([N+](=O)[O-])c1)c1nc(-c2cc3cc([N+](=O)[O-])ccc3oc2=O)cs1	7%
Cc1cc(=O)oc2cc(OCC(=O)c3ccc(Cl)cc3)ccc12	19%
CCOc1ccccc1N=CC1=C(O)CC(c2ccccc2)CC1=O (stereo not given)	6%
Cc1ccc(S(=O)(=O)Oc2cccc(/C=C3\SC(N)=NC3=O)c2)cc1	15%
O=C1NC(=S)N(c2ccc(Cl)cc2)C(=O)/C1=C/c1cccn1-c1ccccc1	4%
CCOc1ccccc1OCCOc1cccc(Br)c1	3%
O=C(NC(=S)Nc1cccc(C(F)(F)F)c1)c1ccc(-c2ccc(Cl)cc2)o1	10%
O=C1OC2C=CC(Br)=CC2C=C1C(=O)N1CCSC1c1ccc2c3c(cccc13)CC2 (stereo not given)	6%
CC(=O)NCCc1c(C)n(Cc2ccccc2)c2ccccc12	2%
COC(=N)/C(C#N)=C/c1c(O)n(-c2c(Cl)cccc2Cl)c2ccccc12	1%
O=C(Nc1nnc(Cc2ccccc2F)s1)Nc1ccc(Cl)cc1Cl	18%
O=C(O)c1cccc(N2C(=O)c3cccnc3C2=O)c1	0%
COc1cc(/C=C(\C#N)C(N)=S)ccc1OCc1ccccc1	10%
NC(=O)c1c(N)sc2c1CCCCCC2	20%
Cc1ccc(C(=O)NC(=S)Nc2cc(Cl)c(Cl)cc2Cl)cc1	40%
CCOc1cc(C=C2C(=O)NC(=O)NC2=O)ccc1OS(=O)(=O)c1ccc(C)cc1	17%
O=C(Nc1cccc(-c2nc3cc(Cl)ccc3o2)c1)c1ccc2c(c1)OCCO2	9%
Cc1nc(/N=C/c2ccc(Br)cc2)sc1C	8%
O=C1NN(c2ccc(I)cc2)C(=O)/C1=C\c1ccc(F)cc1	0%
COc1cccc(/C=C2/SC(=O)N(CNc3ccc(I)cc3)C2=O)c1	51% (active)

Structure (SMILES)	inhibition
Cc1c(Cl)cccc1-c1ccc(/C=N/N=C2\NC(=O)CS2)o1	55% (active)
COc1ccc(C(=O)Nc2ccc3oc(-c4ccc(OC)c(Cl)c4)nc3c2)cc1Cl	30%
O=C(c1ccc(I)cc1)N1CCOCC1	0%
Cc1ccc(N(CC(=O)O)S(C)(=O)=O)cc1C	0%
COc1ccc(C(=O)Nc2nccs2)c(OC)c1	4%
COc1ccc(/C=C\C(=O)Nc2ccc3oc(-c4cccnc4)nc3c2)cc1	7%
COc1cc(/C=C2/C(=O)NN(c3ccc(C)c(C)c3)C2=O)ccc1O	25%
Clc1cccc(Cl)c1OCCCN1CCCCC1	2%
Cc1c(N2C(=O)/C(=C/c3cccc([N+](=O)[O-])c3)SC2=S)c(=O)n(-c2ccccc2)n1C	13%
CCOc1cccc(N2C(=O)/C(=C/c3ccc(I)o3)C(=O)NC2=S)c1	39%
COc1ccc(C(NC(=O)c2ccco2)c2ccc(OC)c(OC)c2)cc1 (stereo not given)	23%
Cc1ccc(NC(=S)NC(=O)/C=C/c2ccccc2)cc1Cl	51% (active)
COc1ccccc1-n1c(O)c(C=C2C=Nc3ccccc32)c(=O)[nH]c1=S	7%
COc1ccc(/C=N/n2nnnc2N)cc1Br	30%
O=C(NC(=S)Nc1ccc2oc(-c3ccc(F)cc3)nc2c1)c1ccc(Cl)cc1	0%
Cc1cc(C)c(NC(=O)COc2ccccc2[N+](=O)[O-])c(C)c1	5%
CN1CCN(S(=O)(=O)c2ccc([N+](=O)[O-])cc2)CC1	0%
CCOc1ccc(C(=O)NC(=S)Nc2ccc(Cl)cn2)cc1Cl	60% (active)
O=c1oc2ccccc2cc1-c1nn(-c2ccccc2)cc1/C=N/O	21%
Oc1ccc2c(c1)C1CCCCC1(N1CCCCC1)O2 (stereo not given)	0%
CCCOC(=O)CSc1nc(C)cc(C)c1C#N	10%
COc1ccc(C(=O)CSc2nnc(-c3ccccc3)n2-c2ccc(Cl)cc2)cc1	6%
CC(=O)Nc1ccccc1NC(=O)c1cccc(F)c1	0%
COc1ccc(-c2cccc(=O)o2)cc1	0%
Clc1cccc(OCCN2CCOCC2)c1Cl	0%

— PubChem BioAssay AID372 (MTDP, 2006)
